Imprint erasure: induces erasure of genomic imprints in mouse ES cells. mouse ES Peg3-LacZ reporter, beta-gal luminescence, 40 h. Potency, µM (titrated, usually from 60.7 µM), without a hit: top-dose activity change, positive = activation, actives largely listed as activators. actives 0.02% (n = 110,000); also: potency is read from the fitted curve at half-maximal effect
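Gelatin-coated wells received 300 freshly trypsinized female ES cells with a Peg3LacZ-Neo reporter on the maternal allele, then incubated 40 hours at 37C. BetaGlo was added for 5 minutes at room temperature before a single luminescence read.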
IkB sig inh: suppresses IkB signaling in ABC-DLBCL reporter cells; actives 0.04% (n = 110,000); Potency, µM (doses to about 57.1 µM), without a hit: top-dose IkBa stabilization activation; ABC-DLBCL IkBa-CBG/CBR dual luciferase ratio, 4 h; response scale: scaled: untreated 0%, proteasome inhibitor 100%; active = well fitted curve in the direction sought with a large enough effect in the signal ratio, not every such curve was filed as active; inconclusive = small, poorly fitted or top-dose-only effect, or a change in a side signal; the % refers to the signal ratio;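 also: potency is read from the fitted curve at half-maximal effect; the direction sought is a rising ratio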
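In this assay, an IκBα–CBG68 fusion accumulates when IKK-driven degradation is blocked; native CBR normalizes for cell number. OCI-Ly3 cells were treated 4 h with compound and doxycycline, then green and red light read after Chroma-Glo addition.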
IMPase cell inh: IMPase inhibition in cells; P97697; CHO-M1 cells, IP1 accumulation, HTRF TR-FRET ratio; inhibition (IP1 accumulation), % at 46.1 µM; 120,000 tested, under 10 active; active = well fitted curve in the direction sought with a large enough effect in the signal ratio, not every such curve was filed as active; inconclusive = small, poorly fitted or top-dose-only effect, or a change in a side signal; inactive = no such curve, though single readings can be large or run the other way; the % refers to the signal ratio;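 also: cells stimulated with carbachol in lithium chloride buffer; plate controls were DMSO basal wells for no effect and reference inhibitor wells for full effect; higher means more IMPase inhibition seen as more IP1 and lower FRET ratio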
Target sequence (P97697 whole entry, looked up): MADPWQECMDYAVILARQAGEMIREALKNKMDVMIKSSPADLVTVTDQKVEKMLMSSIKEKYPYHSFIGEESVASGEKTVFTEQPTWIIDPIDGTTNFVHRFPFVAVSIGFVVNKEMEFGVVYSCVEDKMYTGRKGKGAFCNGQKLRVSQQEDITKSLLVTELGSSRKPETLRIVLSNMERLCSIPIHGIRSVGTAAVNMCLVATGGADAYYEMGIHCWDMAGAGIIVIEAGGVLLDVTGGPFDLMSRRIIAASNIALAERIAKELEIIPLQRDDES
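Seeded CHO-M1 cells were dosed with compound at up to 46 uM, stimulated with carbachol for 30 min, then lysed in IP-One detection reagents. Higher IP1 lowers the TR-FRET signal.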
FLuc inh: inhibitors of firefly luciferase. Potency, µM (doses to about 57.1 µM), for the others: top-dose activity change, negative = inhibition, most hits filed as inhibitors. actives 2.2% (n = 72,000). purified firefly luciferase, luminescence, 8 min. P08659. AID 411; also: potency is read from the fitted curve at half-maximal effect; % is scaled to controls: 0 for no effect and ±100 for the full control effect; nearly all actives have a fitted effect of over 40% in size
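Compounds were tested as concentration series (qHTS) against purified P. pyralis luciferase with luciferin and 10 uM ATP in 50 mM imidazole pH 7.2, 50 mM KCl, 7 mM MgCl2, 0.01% Tween 20, 0.05% BSA. Luminescence was read after 8 min at ambient temperature.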
p53ts 32C tox: kills p53ts cells at the permissive temperature; H1299-p53A138V at 32C, ATP luminescence viability, 24 h; actives 0.93% (n = 130,000); Potency, µM (doses to about 46.1 µM), inactives show at the highest dose activity change, negative = cytotoxicity, actives largely listed as cytotoxic; AID 924;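 also: potency is read from the fitted curve at half-maximal effect; 0% = DMSO and -100% = full killing by reference compound; nearly all actives have a fitted effect of over 55% in size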
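ATP-content luminescence (ATPlite) read-out after 24 h compound exposure at 32C in H1299-p53A138V cells (600/well). Tested up to 46 uM. Normalized to DMSO (0%) and 100 uM tamoxifen (100% killing); Hill-fit AC50.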
p53ts 39C kill: p53ts cell cytotoxicity, nonpermissive temperature | H1299-p53A138V viability at 39C, ATP luminescence, 24 h | Potency, µM (titrated, usually from 46.1 µM), inactives show top-dose activity change, negative = cell killing, most hits filed as cytotoxic | actives 1.5% (n = 130,000); also: potency is read from the fitted curve at half-maximal effect; % is scaled to controls: 0 for no effect and ±100 for the full control effect; nearly all actives have a fitted effect of over 55% in size
* = called active by the depositor; ! = not active in a repeat; [ ] = dose if it differs, or a comment. The entries come from a sample that favours hits as a whole. Unless noted, calls follow the shape of the dose curve; as a rule, active = well fitted curve in the direction sought with a large enough effect; inconclusive = small, poorly fitted or top-dose-only effect, or another doubt; inactive = no such curve, though single readings can be large; an effect the other way counts as inactive or inconclusive.

For CNc1nc(-c2ccc(Cl)cc2)cs1 the results were Imprint erasure -33%, IkB sig inh 1%, IMPase cell inh 4, FLuc inh 10µM*, p53ts 32C tox -23% and p53ts 39C kill -19%.
Screening Cc1ccc(-c2nc(Nc3ccccc3)n[nH]2)cc1 returned Imprint erasure -13%, IkB sig inh inconclusive, IMPase cell inh 3, FLuc inh 13µM*, p53ts 32C tox -20% and p53ts 39C kill -22%.
`Cc1nc2ccc(NC(=O)Cc3cccs3)cc2s1` gave Imprint erasure -41%, IkB sig inh 3%, IMPase cell inh -1, FLuc inh 25µM*, p53ts 32C tox 16µM* and p53ts 39C kill 10µM*.
Screening O=C(NC1CCN(Cc2ccccc2)C1)c1ccc(Cc2nc3ccccc3[nH]2)cc1 (stereo unspecified) returned p53ts 32C tox -4% and p53ts 39C kill -3%.
For CCCCCOc1ccccc1Cn1c(=O)oc2ccc(C)cc21 the results were Imprint erasure -6%[10.9 µM], IkB sig inh 0%, p53ts 32C tox -6% and p53ts 39C kill -6%.
For O=C(O)CCSc1nnc(-c2ccc(Cl)cc2Cl)o1 the results were Imprint erasure 13%[10.9 µM], IkB sig inh inconclusive, p53ts 32C tox 13µM* and p53ts 39C kill inconclusive.
`COc1ccc(-c2cn3c(n2)sc2cc(C(=O)Nc4ccc(F)cc4Cl)ccc23)cc1` gave Imprint erasure -13%[10.9 µM], IkB sig inh inconclusive, p53ts 32C tox -23% and p53ts 39C kill 20µM*.
For O=C(NCCOc1ccccc1)c1ccc2c(c1)OCO2 the results were Imprint erasure -83%, IkB sig inh inconclusive, IMPase cell inh 12, FLuc inh 6.3µM*, p53ts 32C tox inconclusive and p53ts 39C kill inconclusive.
For COc1ccc(-c2cn3c(n2)sc2cc(C(=O)Nc4ccc(C)cc4C)ccc23)cc1 the results were Imprint erasure -14%[10.9 µM], IkB sig inh -1%, p53ts 32C tox 3% and p53ts 39C kill -5%.
Nc1nc(N)c2nc(-c3ccccc3)c(N)nc2n1 was read as Imprint erasure -10%, IkB sig inh inconclusive, IMPase cell inh -29, FLuc inh -5%[25.5 µM], p53ts 32C tox 13µM*! and p53ts 39C kill -7%.
For O=C(CC(c1ccccc1)c1cc(Br)ccc1O)NCC1(c2ccccc2)CCCC1 (stereo unspecified) the results were Imprint erasure -4%[10.9 µM], IkB sig inh inconclusive, IMPase cell inh 9, p53ts 32C tox inconclusive and p53ts 39C kill 10µM*.
CCN1C(C(=O)c2ccccc2)=C(OC(=O)c2ccccc2OC)c2ccccc2S1(=O)=O was read as Imprint erasure -10%[10.9 µM], IkB sig inh inconclusive, IMPase cell inh 11, p53ts 32C tox inconclusive and p53ts 39C kill 10µM*.
Screening C=CCNc1ncnc2c1cnn2-c1ccc(OC)cc1 returned IMPase cell inh -3, p53ts 32C tox inconclusive and p53ts 39C kill inconclusive.
Screening COC(=O)[C@@]1(Cc2ccc(OC)cc2)[C@H]2c3cc(C(=O)N(C)C)n(Cc4ccc(Cl)c(C(F)(F)F)c4)c3C[C@H]2CN1C(=O)c1ccccc1 returned Imprint erasure -21%, p53ts 32C tox 16% and p53ts 39C kill 10%.
Screening O=C(Nc1cccnc1)Nc1ccc(F)c(Cl)c1 returned Imprint erasure -18%, IkB sig inh -3%, IMPase cell inh 24, FLuc inh 20µM*, p53ts 32C tox inconclusive and p53ts 39C kill -25%.
For Cc1cc(=O)oc2ccc(OCC(=O)NCc3ccco3)cc12 the results were IMPase cell inh 3.
c1ccc(-c2csc(-c3nc4ccccc4[nH]3)n2)cc1 was read as Imprint erasure -36%, IMPase cell inh -14, p53ts 32C tox 7.9µM* and p53ts 39C kill 16µM*.
`CCOC(=O)c1sc(N)c(C(=O)Nc2ccc(C)cc2C)c1C` gave p53ts 32C tox 5% and p53ts 39C kill -7%.
For CCS(=O)(=O)c1oc(-c2ccc(F)cc2)nc1S(=O)(=O)c1ccccc1 the results were Imprint erasure -38%[10.9 µM], IkB sig inh inconclusive, p53ts 32C tox inconclusive and p53ts 39C kill 2.5µM*.
`c1cn2cc(-c3ccc4c(c3)OCO4)nc2s1` gave Imprint erasure -80%, IkB sig inh 0%, IMPase cell inh 2, FLuc inh 7.9µM*, p53ts 32C tox 16µM* and p53ts 39C kill 13µM*.
Screening Cc1ccc(-c2cc(-c3ccccc3Cl)[nH]n2)c(O)c1 returned Imprint erasure -23%, IkB sig inh inconclusive, IMPase cell inh 14, FLuc inh 10µM*, p53ts 32C tox -29% and p53ts 39C kill inconclusive.
For COc1ccc(C(=O)Oc2ccc(C(C)=O)cc2)c(OC)c1 the results were Imprint erasure -11%, IkB sig inh -1%, IMPase cell inh 12, FLuc inh 16µM*, p53ts 32C tox -1% and p53ts 39C kill -12%.
CCc1nnc(NC(=O)CSc2nc3c(cc2C#N)CCC3)s1 was read as Imprint erasure -44%, IkB sig inh -2%, IMPase cell inh inconclusive, FLuc inh 3.2µM*, p53ts 32C tox 2µM* and p53ts 39C kill 2µM*.
c1ccc(-c2nc(-c3ccccn3)no2)cc1 was read as IMPase cell inh -3, p53ts 32C tox 5.6µM* and p53ts 39C kill 7.1µM*.
Screening COc1ccc(C)cc1NC(=O)C(Cc1ccccc1)NS(=O)(=O)c1ccc(Br)s1 (stereo unspecified) returned Imprint erasure -11%[10.9 µM], IkB sig inh -1%, IMPase cell inh -4, p53ts 32C tox inconclusive and p53ts 39C kill 13µM*.
For COc1cc(OC)c(N(C)C(=O)c2sc3nc4n(c(=O)c3c2C)CCCC4)cc1Cl the results were Imprint erasure -8%[10.9 µM], IkB sig inh inconclusive, p53ts 32C tox 33% and p53ts 39C kill 26%.
For CN1CCN(c2ncc3nc(CCc4ccccc4)c(=O)n(Cc4ccc(F)cc4)c3n2)CC1 the results were IkB sig inh 0%[11.4 µM], FLuc inh -1%[11.4 µM], p53ts 32C tox -10% and p53ts 39C kill -8%.
Screening CC1CCCN(C(=O)c2cc3ccc4cccnc4c3[nH]2)C1 (stereo unspecified) returned Imprint erasure -57%[10.9 µM], IkB sig inh inconclusive, p53ts 32C tox 0.79µM* and p53ts 39C kill 1.6µM*.
`Cc1ccc(CNc2ncnc3c2nc2n3CCCC2)cc1` gave p53ts 32C tox -14%.
Screening C(=N\n1cnnc1)/c1cn(-c2cccs2)nc1-c1ccccc1 returned Imprint erasure -9%, IkB sig inh -1%, IMPase cell inh 9, FLuc inh 25µM*, p53ts 32C tox inconclusive and p53ts 39C kill -24%.
Screening CCOC(=O)c1c(C)c(C(=O)Nc2ccc3c(c2)OCO3)c(C)n1C returned Imprint erasure -7%, IkB sig inh 3%, IMPase cell inh 3, FLuc inh -5%, p53ts 32C tox 4% and p53ts 39C kill 0%.

From PubChem BioAssay
